The test system of assay [1] is Vero E6 infected with SARS-CoV-2. Put plainly: morphology score (similarity to uninfected cells); higher = more like uninfected cells. As to conditions: 24 h.
Assay [2] has the same test system. Put plainly: SARS-CoV-2 infection rate relative to infected DMSO; higher = more infection, active = 60 or less. As to conditions: 24 h.

Structures can show the parent of a compound that is named as a salt.

In turn, `O=C(Oc1ccccc1C(=O)O)c1ccccc1O` [sasapyrine] (10 µM) returned a morphology score in assay [1] of 0.0337. In addition, the SARS-CoV-2 infection rate in assay [2] is 108% (inactive).

As to `CCOC(=O)[C@@H](N)Cc1ccc(O)c(O)c1` [etilevodopa] (10 µM), the morphology score in assay [1] was -0.149. Besides, the SARS-CoV-2 infection rate in assay [2] was 110% (inactive).

Regarding `NC(=O)c1ccc(N(C(N)=O)c2c(F)cccc2F)nc1-c1ccc(F)cc1F` (10 µM), the morphology score in assay [1] was -0.134. Also, the SARS-CoV-2 infection rate in assay [2] was 111% (inactive).

In assay [1], `Oc1ccc(O)cc1` [hydroquinone] (10 µM) showed a morphology score of 0.00582. Further, the SARS-CoV-2 infection rate in assay [2] was 108% (inactive).

The molecule `COc1ccc([C@@H]2CC(=O)c3c(O)cc(O[C@@H]4O[C@H](CO)[C@@H](O)[C@H](O)[C@H]4O[C@@H]4O[C@@H](C)[C@H](O)[C@@H](O)[C@H]4O)cc3O2)cc1O` [neohesperidin] (10 µM) returned a morphology score in assay [1] of 0.00505. In assay [2], the SARS-CoV-2 infection rate was 112% (inactive).

Molecule `CNc1cc(OC)c(C(=O)NC2CCN(Cc3ccccc3)C2C)cc1Cl` (centres undefined) [nemonapride] (10 µM) gave a morphology score in assay [1] of 0.642. For the same molecule, the SARS-CoV-2 infection rate in assay [2] is 36.5% (active).

In assay [1], `CC#C[C@]1(O)CC[C@H]2[C@@H]3CCC4=CC(=O)CCC4=C3[C@@H](c3ccc(N(C)C)cc3)C[C@@]21C` [mifepristone] (10 µM) displayed a morphology score of 0.443. The SARS-CoV-2 infection rate in assay [2] is 65.5% (inactive).

In assay [1], `CC(C)(C(=O)O)c1ccc(C(O)CCCN2CCC(C(O)(c3ccccc3)c3ccccc3)CC2)cc1` (centres undefined) [fexofenadine] (10 µM) returned a morphology score of -0.361. In addition, the SARS-CoV-2 infection rate in assay [2] is 122% (inactive).

In turn, `O=C1[O][SbH]23[O]C(=O)C([O]2)C2[O][SbH]4([O]C(=O)C([O]4)C1[O]3)[O]C2=O` [antimonyl] (10 µM) gave a morphology score in assay [1] of 0.138. In addition, in assay [2], the SARS-CoV-2 infection rate is 99.5% (inactive).

On to `CCCCCCCCCCCCCCCCCCCCCC(=O)Nc1ccn([C@@H]2O[C@H](CO)[C@@H](O)[C@@H]2O)c(=O)n1` [enocitabine] (10 µM), for which the morphology score in assay [1] worked out at 0.135. Also, in assay [2], the SARS-CoV-2 infection rate is 94.5% (inactive).

For the molecule `O=C(Nc1cccc(Cl)c1)c1ccccn1` (10 µM), in assay [1], the morphology score stood at 0.228. Moreover, the SARS-CoV-2 infection rate in assay [2] is 106% (inactive).

Turning to `Nc1nc(F)nc2c1ncn2[C@@H]1O[C@H](COP(=O)(O)O)[C@@H](O)[C@@H]1O` [fludarabine-phosphate] (10 µM), the morphology score in assay [1] came to 0.103. Besides, the SARS-CoV-2 infection rate in assay [2] is 82.5% (inactive).

Consider `C[C@H](NC(=O)c1sccc1OCc1ccc(Cl)cc1)c1ccccc1` (10 µM), for which the morphology score in assay [1] was 0.0842. The SARS-CoV-2 infection rate in assay [2] was 94.5% (inactive).

In turn, `CC(Cc1ccccc1)NCCC(c1ccccc1)c1ccccc1` (centres undefined) [prenylamine] (10 µM) had a morphology score in assay [1] of 0.878. Further, the SARS-CoV-2 infection rate in assay [2] is 19.5% (active).

For the molecule `CC1CCN(CCCC(=O)c2ccc(F)cc2)CC1` [melperone] (10 µM), the morphology score in assay [1] was 0.389. Besides, the SARS-CoV-2 infection rate in assay [2] was 80.5% (inactive).

For the molecule `COc1ccc(C2CNC(=O)C2)cc1OC1CCCC1` (centres undefined) [rolipram] (10 µM), the morphology score in assay [1] came to 0.39. In addition, the SARS-CoV-2 infection rate in assay [2] was 100% (inactive).

`NC1=N[C@@](c2cccc(-c3cncnc3)c2)(c2ccnc(C(F)F)c2)c2cccc(F)c21` (10 µM) yielded a morphology score in assay [1] of 0.163. In addition, the SARS-CoV-2 infection rate in assay [2] is 92.5% (inactive).

In turn, `Cc1nc2c(OCc3ccccc3)cccn2c1CC#N` (10 µM) displayed a morphology score in assay [1] of 0.0125. For the same molecule, the SARS-CoV-2 infection rate in assay [2] was 110% (inactive).

The molecule `O=C(c1ccc(CN2CCOCC2)cc1)N1CCN(C2CC2)CC1` [bavisant] (10 µM) gave a morphology score in assay [1] of -0.0555. Further, in assay [2], the SARS-CoV-2 infection rate is 100% (inactive).

On to `C=CC(=O)Nc1cccc(Oc2nc(Nc3ccc(N4CCN(C)CC4)cc3OC)ncc2Cl)c1` (0.833333 µM), for which the morphology score in assay [1] is -0.0953. Moreover, the SARS-CoV-2 infection rate in assay [2] is 115% (inactive).

As to `O=C(Nc1ccc(S(=O)(=O)Nc2ccccc2Cl)c(Cl)c1)c1ccccn1` (10 µM), the morphology score in assay [1] is -0.132. The SARS-CoV-2 infection rate in assay [2] was 114% (inactive).

For the molecule `O=C(Nc1ccncc1)c1cc([N+](=O)[O-])ccc1Cl` (10 µM), the morphology score in assay [1] was 0.143. The SARS-CoV-2 infection rate in assay [2] is 87% (inactive).

In turn, `C[C@H]1CCc2c(cc(Br)c(F)c2Br)N1C=O` (10 µM) had a morphology score in assay [1] of 0.0995. Moreover, the SARS-CoV-2 infection rate in assay [2] is 94.5% (inactive).

Regarding `C[C@H](N)Cc1c[nH]cn1` [alpha-methylhistamine-dihydrobromide-(S)-(+)] (10 µM), the morphology score in assay [1] was found to be 0.17. Moreover, the SARS-CoV-2 infection rate in assay [2] was 99% (inactive).

Turning to `N[C@@H](Cc1ccc(Cl)cc1)C(=O)O` (racemic) [fenclonine-(+/-)] (10 µM), the morphology score in assay [1] is 0.00322. Besides, in assay [2], the SARS-CoV-2 infection rate is 109% (inactive).

In the case of `C[C@H](N)[C@H](O)c1ccc(O)c(O)c1` [levonordefrin] (10 µM), in assay [1], the morphology score worked out at 0.0723. Moreover, the SARS-CoV-2 infection rate in assay [2] is 94.5% (inactive).

`CC(C)c1ccc(C(=O)c2cccs2)c(SCCCCCCCCN(C)C)n1` (0.833333 µM) displayed a morphology score in assay [1] of 0.361. In addition, the SARS-CoV-2 infection rate in assay [2] is 94.5% (inactive).

Consider `O=C(c1ccc(-c2ccc(Cl)cc2)o1)N(Cc1ccccn1)c1ccc(N2CCNCC2)cc1` (0.833333 µM), for which the morphology score in assay [1] amounted to 0.128. Also, in assay [2], the SARS-CoV-2 infection rate was 106% (inactive).

In turn, `CC(=O)N[C@@H](Cc1c[nH]c2ccccc12)C(=O)OCc1cc(C(F)(F)F)cc(C(F)(F)F)c1` (10 µM) returned a morphology score in assay [1] of 0.31. Also, the SARS-CoV-2 infection rate in assay [2] was 93% (inactive).

For the molecule `CN1CCN(CCCN2c3ccccc3Sc3ccc(Cl)cc32)CC1` [prochlorperazine] (10 µM), in assay [1], the morphology score was 0.742. Further, the SARS-CoV-2 infection rate in assay [2] was 27.5% (active).

Turning to `Cc1ccsc1C(=CCCN1CCC[C@@H](C(=O)O)C1)c1sccc1C` [tiagabine] (10 µM), the morphology score in assay [1] came out at 0.0772. In addition, in assay [2], the SARS-CoV-2 infection rate is 109% (inactive).

Consider `CC(CNS(=O)(=O)C(C)C)c1ccc(-c2ccc(C#N)cc2)cc1` (centres undefined) (10 µM), for which the morphology score in assay [1] was -0.219. The SARS-CoV-2 infection rate in assay [2] is 114% (inactive).

The values above are taken from the supplement of paper PMC13380429.
